FH mod – Identification of activators of human fumarate hydratase by quantitative high-throughput screening; FH coupled MDH/diaphorase resazurin fluorescence, 15 min; Potency, µM (doses to about 79.9 µM), without a hit: at the highest dose activity change, negative = inhibition, hits mostly inhibitors; 54,000 tested, 0.22% active; AID 1347055, 2019; further: potency means the concentration at half of the fitted maximal effect; on the % scale 0 is the no-effect control and ±100 the full control effect; the screen sought activators but most active calls are inhibition curves; nearly all actives have a fitted effect of over 45% in size
HTT-AS promoter – activators of huntingtin-antisense promoter activity; HEK293 HTT-AS promoter firefly luciferase reporter, 24 h; response scale: percent change from vehicle, -100% = no light; Potency, µM (top dose mostly 57.5 µM), for the others: at the highest dose activity change, positive = activation, actives largely listed as activators; 48,000 tested, 0.24% active; AID 1508624; further: potency means the concentration at half of the fitted maximal effect; nearly all actives have a fitted effect of over 55% in size
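Firefly luciferase signal from promoter-reporter HEK293 cells was scaled between vehicle (0%) and zero RLU (-100%). Compounds were tested at final concentrations of up to 57.5 uM over 24 h at 37 degrees C. PTC124 at 50 uM final served as control inhibitor.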
S16 F2sN tox – cytotoxicity in S16 Pmp22-F2sN Schwann cells | S16 Pmp22-F2sN Schwann cells viability, CellTiter-Glo, 24 h | Potency, µM (doses to about 57.5 µM), for the others: top-dose activity change, negative = cytotoxicity, usual class: cytotoxic | 43,000 tested, 0.48% active; further: potency means the concentration at half of the fitted maximal effect; on the % scale 0 is the no-effect control and ±100 the full control effect; nearly all actives have a fitted effect of over 65% in size
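S16 Schwann cells carrying the Pmp22-F2sN reporter, seeded in 1536-well format, were exposed to library compounds for 24 h at 37C. Viability was read as CellTiter-Glo luminescence after 15 min at room temperature.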
PMP22 txn – PMP22 gene transcription modulation | Potency, µM (series often up to 57.5 µM), for the others: at the top dose activity change, negative = inhibition, hits mostly inhibitors | S16 Pmp22-F2sN Schwann cells (luciferase reporters placed in the Pmp22 gene), FLuc/NLuc coincidence luminescence, 24 h | 43,000 tested, 2% active; active means clear falling dose curves in both reporters; inconclusive means both reporters move, but less clearly or upward; inactive means either reporter flat; the % is the NLuc reporter signal; further: potency means the concentration at half of the fitted maximal effect; on the % scale 0 is the no-effect control and ±100 the full control effect
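S16(c9) Schwann cells with FLuc/NLuc coincidence reporter in the Pmp22 3' UTR; compounds pin-transferred, 24 h at 37C. Dual-luciferase read: FLuc first, then NLuc after Stop&Glo, each 10 min at room temperature.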
mTORC1 inh – mTORC1 pathway inhibition measured by phospho-rpS6 | Potency, µM (top dose mostly 38.3 µM), inactives show at the top dose activity change, negative = inhibition, usual class: inhibitors | 44,000 tested, 0.78% active | Tsc2-/- p53-/- MEF, phospho-rpS6 immunofluorescence/PI, 24 h;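 further: potency means the concentration at half of the fitted maximal effect; plate controls were DMSO for no effect and rapamycin for full effect; nearly all actives have a fitted effect of over 50% in size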
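Cell-based qHTS: Tsc2-/- p53-/- MEF, 24 h cpd, 37 °C; fix/perm, anti-phospho-S6 Alexa-488 + PI; Acumen 488 nm scan; pS6/PI ratio, % positive cells; rapamycin 7.5 nM = inhibition ref; PI count = viability.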
HTT prom inh – inhibits huntingtin promoter activity. Potency, µM (titrated, usually from 57.5 µM), without a hit: at the highest dose activity change, negative = inhibition, actives largely listed as inhibitors. HEK293 HTT promoter firefly luciferase reporter, 24 h. 48,000 tested, 0.93% active; further: potency means the concentration at half of the fitted maximal effect; nearly all actives have a fitted effect of over 50% in size
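HEK293 cells carrying firefly luciferase reporters were seeded at 2,500 per well in Opti-MEM and cultured for 24 h. They were then treated with compounds at up to 57.5 uM final for 24 h at 37 degrees C before Dual-Glo luminescence readout.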
NLuc sat counter – NanoLuc enzyme inhibition artifact for PMP22 screen. Secreted NLuc enzyme (filtered S16 cell medium), Nano-Glo luminescence. shares compounds with PMP22 txn. Potency, µM (series often up to 57.5 µM), for inactives: top-dose activity change, negative = inhibition, usual class: inhibitors. 690 tested, 4% active. AID 1508638; further: potency means the concentration at half of the fitted maximal effect; on the % scale 0 is the no-effect control and ±100 the full control effect
NLuc Km ctr – counter-screen for PMP22 expression modulators: NanoLuc inhibition at Km; shares compounds with PMP22 txn; secreted NLuc enzyme, coelenterazine luminescence, Km conditions; 690 tested, 5% active; AID 1508639; Potency, µM (series often up to 57.5 µM), for inactives: at the highest dose activity change, negative = inhibition, most hits filed as inhibitors; further: potency means the concentration at half of the fitted maximal effect; on the % scale 0 is the no-effect control and ±100 the full control effect
FLuc ctr PMP22 – inhibits firefly luciferase, PMP22 counter-screen; 690 tested, under 10 active; Potency, µM (doses to about 57.5 µM), for inactives: top-dose activity, negative = inhibition, actives largely listed as inhibitors; purified P. pyralis FLuc, luminescence, 10 min; shares compounds with PMP22 txn; further: % of control where 0% means no effect
Target sequence (P08659 whole entry, looked up): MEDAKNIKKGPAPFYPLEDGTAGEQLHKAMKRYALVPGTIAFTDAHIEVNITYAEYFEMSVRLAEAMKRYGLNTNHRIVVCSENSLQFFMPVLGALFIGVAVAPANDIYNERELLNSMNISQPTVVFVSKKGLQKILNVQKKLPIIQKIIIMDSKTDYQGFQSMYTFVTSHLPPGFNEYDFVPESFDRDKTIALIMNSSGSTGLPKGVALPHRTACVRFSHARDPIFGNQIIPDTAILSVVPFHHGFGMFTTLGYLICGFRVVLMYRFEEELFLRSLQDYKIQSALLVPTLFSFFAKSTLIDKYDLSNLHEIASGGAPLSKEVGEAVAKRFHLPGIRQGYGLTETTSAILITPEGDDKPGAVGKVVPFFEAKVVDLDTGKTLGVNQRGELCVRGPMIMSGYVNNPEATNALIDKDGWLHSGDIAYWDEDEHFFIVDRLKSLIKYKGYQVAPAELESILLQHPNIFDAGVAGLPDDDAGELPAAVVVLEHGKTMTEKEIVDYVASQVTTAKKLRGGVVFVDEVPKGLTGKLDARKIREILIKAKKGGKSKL
S16 F2sN tox cnf – S16 Schwann cell cytotoxicity, confirmatory. 690 tested, 7% active. shares compounds with PMP22 txn. Potency, µM (highest dose often 57.5 µM), for the others: at the top dose activity change, negative = viability loss, most hits filed as cytotoxic. S16 Schwann cells viability, CellTiter-Glo ATP luminescence, 24 h; further: potency means the concentration at half of the fitted maximal effect; on the % scale 0 is the no-effect control and ±100 the full control effect
PMP22 txn conf – confirmation of modulators of PMP22 gene transcription in S16 cells; shares compounds with PMP22 txn; S16 Schwann cells Pmp22-F2sN, dual luciferase, 24 h; Potency, µM (doses to about 57.5 µM), inactives show at the top dose activity change, negative = inhibition, most hits filed as inhibitors; 690 tested, 22% active; AID 1508646; active means clear falling dose curves in both reporters; inconclusive means both reporters move, but less clearly or upward; inactive means either reporter flat; the % is the FLuc reporter signal; further: potency means the concentration at half of the fitted maximal effect
Starred values were filed as active, the others as inactive; [ ] = dose if it differs, or a comment. The list is not random: actives were taken first. Their share in the collection is about 3.3%. Unless noted, the call rests on the fitted dose curve; in most records, active means well fitted curve in the direction sought with a large enough effect; inconclusive means small, poorly fitted or top-dose-only effect, or another doubt; inactive means no such curve, though single readings can be large; an effect the other way counts as inactive or inconclusive.

Screening COc1ccc(OC)c(CCNc2ncnc3onc(C)c23)c1 returned FH mod 17.3%, HTT-AS promoter -71.0%, S16 F2sN tox -17.2%, PMP22 txn 11.3µM*, mTORC1 inh inconclusive, HTT prom inh 15.8µM*, NLuc sat counter -8.7%, NLuc Km ctr -3.6%, FLuc ctr PMP22 inconclusive, S16 F2sN tox cnf -13.1% and PMP22 txn conf -26.1%.
Screening Cc1ccc(-n2c(=O)c3ccc(C(=O)NCc4ccccc4Cl)cc3n(CC(=O)Nc3ccc(C)cc3C)c2=O)cc1 returned FH mod 7.3%, HTT-AS promoter -10.8%, S16 F2sN tox 10.9%, PMP22 txn 15µM*, mTORC1 inh -7.6%, HTT prom inh -14.0%, NLuc sat counter -5.7%, NLuc Km ctr 4.2%, FLuc ctr PMP22 6.2%, S16 F2sN tox cnf inconclusive and PMP22 txn conf 8.48µM*.
`CCC1(O)CC2c3cc(OC)c(OC)cc3CCN2CC1CC(C)C` (centres undefined) gave FH mod 6.4%.
`CC(=O)c1ccc(N2CCN(C(=O)C3CCN(S(=O)(=O)c4c(C)noc4/C=C/c4ccc(C)cc4)CC3)CC2)cc1` gave FH mod inconclusive, HTT-AS promoter -35.0%, S16 F2sN tox -7.7%, PMP22 txn inconclusive, mTORC1 inh 0.0%, HTT prom inh inconclusive, NLuc sat counter -4.3%, NLuc Km ctr 12.0%, FLuc ctr PMP22 -6.5%, S16 F2sN tox cnf -9.4% and PMP22 txn conf -13.0%.
`CNCCC(c1cccs1)c1ccc(O)c2ccccc12` (centres undefined) gave FH mod 0.0%.
C/C=C(\C)C(=O)OC[C@H]1O[C@H](O[C@H]2O[C@H](CO)[C@@H](OC(=O)/C(C)=C/C)[C@H](O)[C@H]2O[C@@H]2O[C@H](CO)[C@@H](O)[C@H](O)[C@H]2O)[C@H](O[C@@H]2O[C@H](CO)[C@@H](O)[C@H](O)[C@H]2O)[C@@H](O)[C@@H]1O was read as FH mod 1.3%[20.6 µM].
CCc1ccc(S(=O)(=O)c2cn(Cc3ccccc3F)c3cc(OC)c(OC)cc3c2=O)cc1 was read as FH mod -20.2%, HTT-AS promoter -19.7%, S16 F2sN tox -18.3%, PMP22 txn 14.2µM*, mTORC1 inh -8.3%, HTT prom inh inconclusive, NLuc sat counter -18.5%, NLuc Km ctr 4.3%, FLuc ctr PMP22 7.5%, S16 F2sN tox cnf 8.5% and PMP22 txn conf -43.5%.
`CCc1ccc(S(=O)(=O)c2cn(Cc3ccc(OC)cc3)c3cc(OC)c(OC)cc3c2=O)cc1` gave FH mod -19.3%, HTT-AS promoter 1.1%, S16 F2sN tox -16.5%, PMP22 txn -22.6%, mTORC1 inh 0.9% and HTT prom inh -17.2%.
For O=C(CCOc1ccccc1)N(Cc1cccnc1)c1nc2ccc(F)cc2s1 the results were FH mod -1.9%, HTT-AS promoter -3.0%, S16 F2sN tox 25.1µM*, PMP22 txn 13.4µM*, mTORC1 inh -7.6%, HTT prom inh 18.7%, NLuc sat counter inconclusive, NLuc Km ctr inconclusive, FLuc ctr PMP22 -15.0%, S16 F2sN tox cnf -6.4% and PMP22 txn conf -11.9%.
For CN(C)c1cccc(-c2c3c(=O)n(-c4ccccc4Cl)[nH]c3cc(=O)n2C)c1 the results were FH mod -17.9%.
For COc1cc(-c2nc3nc(C)cc(C)n3c2Nc2ccc(Cl)cc2)ccc1O the results were FH mod -11.9%, HTT-AS promoter -28.5%, S16 F2sN tox -2.1%, PMP22 txn -0.8%, mTORC1 inh -18.3% and HTT prom inh -22.3%.
For CCCN(CCC)C(=O)Cn1c(=O)n(-c2ccc(OC)cc2)c(=O)c2ccc(C(=O)NCc3ccc(C)cc3)cc21 the results were FH mod -8.9%, HTT-AS promoter -23.5%, S16 F2sN tox -0.6%, PMP22 txn -14.1%, mTORC1 inh 2.0% and HTT prom inh -11.9%.
`CCc1ccccc1NC(=O)Cn1nnc(C(=O)NCc2cccs2)c1N` gave FH mod -2.7%, HTT-AS promoter -18.1%, S16 F2sN tox -16.0%, PMP22 txn inconclusive, mTORC1 inh -3.5%, HTT prom inh -21.9%, NLuc sat counter -6.8%, NLuc Km ctr 2.0%, FLuc ctr PMP22 -7.4%, S16 F2sN tox cnf -8.5% and PMP22 txn conf inconclusive.
CC1CCN(C(=O)CCS(=O)(=O)c2cc3c(cc2Cl)NC(=O)CO3)CC1 was read as FH mod -25.7%, HTT-AS promoter -15.7%, S16 F2sN tox 13.1%, PMP22 txn -54.9%, mTORC1 inh -4.9%, HTT prom inh -6.0%, NLuc sat counter -12.3%, NLuc Km ctr 3.0%, FLuc ctr PMP22 -17.0%, S16 F2sN tox cnf -6.3% and PMP22 txn conf -27.1%.
CC(C)c1ccc(NC(=O)c2cc(S(=O)(=O)NC3CCCCC3)ccc2F)cc1 was read as FH mod inconclusive, HTT-AS promoter -21.5%, S16 F2sN tox inconclusive, PMP22 txn inconclusive, mTORC1 inh -6.7% and HTT prom inh inconclusive.
`O=C(NCc1ccccc1Cl)c1ccc(Nc2nc3ccccc3n3nnnc23)cc1` gave FH mod -1.8%, HTT-AS promoter 22.7%, S16 F2sN tox -18.2%, PMP22 txn 17.8µM*, mTORC1 inh -7.4%, HTT prom inh 20.0%, NLuc sat counter -4.8%, NLuc Km ctr -2.2%, FLuc ctr PMP22 2.2%, S16 F2sN tox cnf -22.4% and PMP22 txn conf inconclusive.

Bioassay records (PubChem)
